Reference: PubChem BioAssay (NCATS)
Records with an inconclusive call do not appear. Values without a mark were called inactive. The call rests on the fitted dose curve; in most records, active means well fitted activation curve with a large enough effect; inconclusive means small, poorly fitted or top-dose-only effect; inactive means flat fitted curve, though single readings scatter.

test: Cellular Toxicity (caspase-3) H-4-II-E (AID 663); settings: H-4-II-E rat hepatoma; Potency: caspase-3 activation; series mostly up to 92.2 µM; caspase-3 activation: at the top concentration;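 further: cells exposed to compound for 16 hr before readout; 0% = DMSO basal and 100% = 100 µM tamoxifen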
Source text: NIH Chemical Genomics Center [NCGC]
NIH Molecular Libraries Screening Centers Network [MLSCN]
National Institutes of Environmental Health Sciences [NIEHS]
National Toxicology Program [NTP]
We have developed a 1536-well cell-based assay for quantitative high throughput screening (qHTS) against a number of cell lines to determine in vitro caspase 3/7 of small molecules. This particular assay uses the H-4-II-E cell line which is derived from rat hepatoma.
NCGC Assay Protocol Summary:
The Caspase-Glo 3/7 assay (Promega) is a homogeneous method to measure caspase-3 and caspase-7 activities in cultured cells. The quantitation of caspase 3/7 activity is based on the cleavage of a peptide-aminoluciferin substrate. After caspase cleaves the substrate the free aminoluciferin is liberated and serves as the substrate of luciferase, which generates the light. The luminescent signal is proportional to amount of caspase 3/7 activity present.
Using the Caspase-Glo 3/7 assay, the amount of caspase 3/7 activity was measured in the H-4-II-E cell line with complete culture medium following compound treatment for 16 hours. The assay was performed in opaque white 1536-well plates. In the screen, tamoxifen and doxorubicin were used as positive controls. Library compounds were measured for their ability to cause the activation of caspase 3/7 in the cell line, as reflected by an increase in luminescence signal, in a concentration-dependent manner. Data were normalized to the controls for basal activity (DMSO only) and 100% stimulation (100 uM tamoxifen). AC50 values were determined from concentration-response data modeled with the standard Hill equation.
qHTS protocol for caspase 3/7 assay in H-4-II-E cells
[Step] [Parameter] [Value] [Description]
1. Reagent; 5 uL; 1500 H-4-II-E cells/well
2. Time; 5 hr; 37 °C incubation
4. Controls; 23 nL; Tamoxifen 0.23 uM to 100 uM & Doxorubicin 7.0 pM to 100 uM
5. Time; 16 hr; 37 °C incubation
6. Reagent; 5 uL; Caspase-Glo 3/7 reagent
7. Time; 20 min; Room Temperature
8. Detection; Luminescence; Viewlux plate reader
Keywords: caspase 3/7, apoptosis, H-4-II-E cell line, luminescence, NTPHTS, NTPHTS_NCGC, NIEHS, EPA, DSSTox, MLSMR, MLSCN, NIH Roadmap, qHTS, NCGC

| SMILES | caspase-3 activation [%] |
| --- | --- |
| ClCCBr | 0.405 |
| Cc1ccc(N)c(N)c1 | 5.04 |
| CC(C)[N+](=O)[O-] | 0.699 |
| Clc1cc(Cl)c(Cl)c(Cl)c1 | 0.433 |
| CC(C)Br | 0.595 |
| C=CCOCC1CO1 (stereo not given) | 2.7 |
| CC(C)(COCC1CO1)COCC1CO1 (stereo not given) | 0.463 |
| O=C(O)C(Br)Br | 0.0709 |
| CCC(Cl)[N+](=O)[O-] (stereo not given) | 0.631 |
| Clc1ccc(C(Cl)(Cl)Cl)cc1Cl | -0.319 |
| O=C(O)c1cc(Cl)ccc1Cl | 1.42 |
| OCCCCO | -0.584 |
| Clc1cccc(Cl)c1Cl | 0.609 |
| O=[N+]([O-])c1ccc(Cl)c(Cl)c1Cl | 0.762 |
| CC(C)(C)OOC(=O)c1ccccc1 | -0.145 |
| Clc1cccc2ccccc12 | 0.347 |
| O=NN1CCCCC1 | -0.148 |
| C=CC=O | -0.0725 |
| Nc1ncc([N+](=O)[O-])s1 | 0.135 |
| CCCCCCCCCCCOC(=O)c1ccccc1C(=O)OCCCCCCCCCCC | 1.69 |

| SMILES | caspase-3 activation [%] |
| --- | --- |
| CCCBr | 1.26 |
| Cc1ccc(N)cc1Cl | 0.508 |
| O=C(O)c1cccc(Cl)c1 | 2.1 |
| Nn1cnnc1 | 0.0527 |
| N#CC(O)c1ccccc1 (stereo not given) | 0.445 |
| O=C(Cl)c1ccccc1F | -0.445 |
| CN(C)c1ccc(N)cc1 | 0.176 |
| N#CC(Br)Br | 14 |
| Nc1ccc2ccccc2c1 | 2.79 |
| N#CCc1ccccc1 | 0.37 |
| Nc1cc(Cl)ccc1O | 5.89 |
| CCC[N+](=O)[O-] | 1.17 |
| CC(C)(C)C(O)(CCc1ccc(Cl)cc1)Cn1cncn1 (stereo not given) | 0.573 |
| O=[N+]([O-])c1cccc(O)c1 | -0.699 |
| Nc1ccc(-c2ccccc2)cc1 | 1.85 |
| Clc1ccc(C(Cl)(Cl)Cl)c(Cl)c1 | 0.278 |
| CC(C)(OOC(C)(C)c1ccccc1)c1ccccc1 | -0.178 |
| Nc1ccc(Oc2ccc(N)cc2)cc1 | 0.0947 |
| O=C(O)CCl | 0.164 |
| [O-][Cl+]O | 0.292 |
